From PubChem BioAssay
A selection: hits, their analogues and other compounds. The true share with any hit is near 11%.
L3MBTL1 block: qHTS Assay for the Inhibitors of L3MBTL1 | Lethal(3)malignant brain tumor-like protein 1 (Homo sapiens), Q9Y468 | AlphaScreen L3MBTL1–H3K9me1 peptide binding | Potency, µM (highest dose often 57.1 µM), usual class: inhibitors | 230,000 compounds, 0.66% hits | AID 485360, 2010; also: nearly all actives have a fitted effect of over 60% in size
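AlphaScreen proximity signal between nickel-chelate acceptor and streptavidin donor beads (final 10 ug/mL) reports binding of 50 nM L3MBTL1 to 75 nM biotin-H3 K9me1 peptide; complex incubated with compounds 30 min at room temperature; cefsulodin titration as control.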
JMJD2A Tudor: qHTS Assay for Inhibitors of JMJD2A-Tudor Domain; Lysine-specific demethylase 4A (Homo sapiens), O75164; AlphaScreen JMJD2A-Tudor / H3K4me3 peptide binding; Potency, µM (top dose mostly 114 µM), hits mostly inhibitors; 390,000 compounds, 4.4% hits; also: nearly all actives have a fitted effect of over 50% in size
HP1b chromo inh: HTS for Inhibitors of HP1-beta Chromodomain Interactions with Methylated Histone Tails; AlphaScreen HP1-beta / biotin-H3K9me3 peptide binding; Potency, µM (titrated, usually from 114 µM), actives largely listed as inhibitors; 390,000 compounds, 0.56% hits; also: nearly all actives have a fitted effect of over 70% in size
Target sequence (P83916 whole entry, looked up): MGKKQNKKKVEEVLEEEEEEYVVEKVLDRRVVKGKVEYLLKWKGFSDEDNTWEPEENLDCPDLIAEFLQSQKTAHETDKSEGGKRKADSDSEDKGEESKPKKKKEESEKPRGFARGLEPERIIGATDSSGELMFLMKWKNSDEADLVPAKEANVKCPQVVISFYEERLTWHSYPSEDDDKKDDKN
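AlphaScreen: HP1-beta (50 nM) preformed 30 min with biotin-H3(1-18)K9me3 peptide (50 nM) in PBS pH 7.4, 0.01% Tween-20. Compound added for 30 min at RT, then streptavidin donor/nickel chelate acceptor beads (10 ug/mL) for 30 min.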
BAZ2B block: qHTS Assay for Inhibitors of BAZ2B | Bromodomain adjacent to zinc finger domain protein 2B (Homo sapiens), Q9UIF8 | AlphaScreen BAZ2B-H3K14Ac peptide displacement | Potency, µM (titrated, usually from 114 µM), most hits filed as inhibitors | 360,000 compounds, 4.4% hits; also: nearly all actives have a fitted effect of over 60% in size
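Multi-concentration screen (max 110 uM) measuring displacement of acetylated histone H3 peptide from BAZ2B by AlphaScreen, using 50 nM protein, 50 nM peptide and 10 ug/mL streptavidin donor plus Ni-chelate acceptor beads.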
G9a inh: qHTS Assay for Inhibitors of Histone Lysine Methyltransferase G9a; Histone-lysine N-methyltransferase EHMT2 (Homo sapiens), Q96KQ7; G9a H3K9 monomethylation, AlphaScreen, 2 h; Potency, µM (series often up to 102 µM), hits mostly inhibitors; 350,000 compounds, 8.8% hits; AID 504332, 2011; also: nearly all actives have a fitted effect of over 75% in size
Target sequence (Q96KQ7 913-1193 limits assumed): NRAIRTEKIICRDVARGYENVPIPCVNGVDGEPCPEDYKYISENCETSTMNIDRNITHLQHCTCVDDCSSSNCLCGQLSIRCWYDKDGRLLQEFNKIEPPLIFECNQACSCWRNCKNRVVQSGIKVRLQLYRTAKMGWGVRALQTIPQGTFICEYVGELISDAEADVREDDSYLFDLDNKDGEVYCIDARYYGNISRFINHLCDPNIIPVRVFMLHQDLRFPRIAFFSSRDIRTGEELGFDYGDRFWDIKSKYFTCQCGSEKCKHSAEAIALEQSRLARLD
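Readings reflect AlphaScreen signal from monomethyl-H3K9 antibody detection. HMT at 20 nM; substrate b-H3K9 500 nM; cofactor SAM 20 uM; 2 h RT reaction; compounds tested as titrations in qHTS with 15 min preincubation.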
Hits are given with their value; i = inactive; ? = inconclusive; nt = not tested or not shown; [ ] = remark or other dose. Calls follow the shape of the dose curve; as a rule, active = well fitted inhibition curve with a large enough effect; inconclusive = small, poorly fitted or top-dose-only effect; inactive = no such curve, though single readings can be large or run the other way.

SMILES	L3MBTL1 block	JMJD2A Tudor	HP1b chromo inh	BAZ2B block	G9a inh
Cc1ccc2c(C)ccc(O)c2n1	nt	i	i	?	3.55µM
O=C(COC(=O)c1ccccc1Nc1ccc(SC(F)F)cc1)NCc1ccco1	i	i	i	i	i
CC(=O)Nc1ccc(NC(=O)CSc2ccc3nnc(-c4cccnc4)n3n2)cc1	nt	i	i	i	32µM
COC(=O)c1ccc(NC(=O)c2c(Br)cnn2C)cc1	nt	i	i	i	7.94µM
Nn1cnnc1N/N=C/c1ccc(F)cc1	i	i	i	i	45µM
O=C(c1ccc2c(c1)OCCO2)N(Cc1cccnc1)c1nc2c(F)cc(F)cc2s1	nt	i	i	i	i
Cc1cccc(NC(=O)C2CCC(CNS(=O)(=O)c3csc(C(N)=O)c3)CC2)c1C (stereo unspecified)	nt	i	i	i	i
O=C(Nc1nnc(-c2ccco2)s1)C1CC1	i	?	i	?	50.1µM
Clc1ccc(-c2nnc(SCc3nc4ccccc4[nH]3)o2)c(Cl)c1	i	i	i	i	8.91µM
C=CCOc1ccc(/C(O)=C2/C(=O)C(=O)N(CCCn3ccnc3)C2c2ccco2)cc1 (stereo unspecified)	i	?	i	50.1µM	20µM
CCN1C(=O)/C(=C\N2CCN(C(=O)c3ccco3)CC2)SC1=S	i	i	i	i	i
Cc1cc(-c2n[nH]c(=S)n2Cc2ccccc2)cs1	i	18µM	i	i	1.3µM
Clc1ccc2c(N3CCCC3)ccnc2c1	i	i	i	i	i
C/C(=N\NC(=O)c1cc(Br)ccc1O)c1ccccn1	nt	i	i	i	?
COc1ccc(NC(=O)CN(C)C(=O)c2cc(-c3cccs3)nn2-c2ccccc2)cc1	i	i	i	i	50µM
Cc1nn(-c2ccccc2)c(N)c1Sc1ccccc1[N+](=O)[O-]	i	?	i	?	i
CCOC(=O)c1c(-c2ccc(C)cc2)csc1NC(=O)c1cc(-c2ccc(OC)cc2)on1	nt	i	i	i	i
COc1ccccc1-n1nc(-c2ccccc2)c2cnc3c(F)cc(F)cc3c21	nt	i	i	nt	i
Brc1ccc(-c2noc(COc3ccc4ccccc4c3)n2)o1	nt	i	i	?	44.7µM
Cc1ccc(C(c2sc3nc(-c4ccco4)nn3c2O)N2CCCCC2)cc1 (stereo unspecified)	nt	i	i	i	i
Cc1ccc(OCC(=O)NCCNC(=O)c2cccnc2)cc1C	nt	i	i	i	i
CCN1C(=O)/C(=C2\SC(=S)N(CC3CCCO3)C2=O)c2ccccc21 (stereo unspecified)	nt	nt	nt	10µM	4µM
Cc1ccc(OCC(=O)O/N=C(\N)Cc2ccc([N+](=O)[O-])cc2)cc1C	nt	i	i	i	?
Cc1ccc(C2/C(=C(/O)c3cnn(-c4ccccc4)c3C)C(=O)C(=O)N2CCCN2CCOCC2)o1 (stereo unspecified)	nt	nt	nt	79µM	i[12.7 µM]
O=C(Nc1ccc(OC(F)F)cc1)c1cc(S(=O)(=O)N2CCOCC2)ccc1F	nt	i	i	i	i
SMILES	L3MBTL1 block	JMJD2A Tudor	HP1b chromo inh	BAZ2B block	G9a inh
N#CC1(NC(=O)CSc2nnc(-c3ccccc3F)o2)CCCCC1	i	i	i	i	39.8µM
COC(=O)Cc1[nH]n(-c2nc3ccccc3s2)c(=O)c1C(C)=Nc1ccc(Cl)cc1	i	22.4µM	i	25.1µM	i
CN(CP(=O)(O)CN(C)S(C)(=O)=O)S(C)(=O)=O	i	50.1µM	i	89.1µM	i[12.7 µM]
CC1CC(C)CN(CCCSc2ccccc2)C1 (stereo unspecified)	i	28.2µM	?	?	?
Cc1c(Cl)cccc1NC(=O)c1oc2ccc(S(=O)(=O)N3CCCCCC3)cc2c1C	nt	i	i	i	i
COc1ccccc1C(=O)Nc1cccc(OCc2cc(=O)n3c(C)csc3n2)c1	nt	i	i	i	?
S=C(NCCN1CCOCC1)Nc1ccc(-c2nc3ccccc3[nH]2)cc1	i	i	i	i	45µM
CN(C)CCNC(=O)C(=O)Nc1cc2c3c(c1)CCN3C(=O)CC2	nt	i	i	i	i
O=C(Nc1ccncc1)c1ccc2ncsc2c1	i	i	i	i	i[2.33 µM]
CCn1c(CN2CCN(Cc3ccc(C)cc3)C(CCO)C2)nc2ccccc21 (stereo unspecified)	i	i	i	i	i
COc1cc(OC)c(OC)cc1/C=C1\CCC/C(=C\c2cc(OC)c(OC)cc2OC)C1=O	nt	28µM	32µM	28µM	40µM
COc1ccc(C(=O)OCC(=O)NC(Cc2ccccc2)C(C)=O)cc1S(=O)(=O)N1CCCC1 (stereo unspecified)	i	i	i	i	56µM
Cc1ccc(S(=O)(=O)Nc2csc(C)c2C(=O)O)cc1	7.94µM	i	i	44.7µM	39.8µM
CN(CCNC(=O)c1cc2c(=O)n(C)c3ccccc3c2n1C)Cc1ccccc1	nt	i	i	i	50µM
COc1ccc2c(=O)c3c(=O)n(Cc4ccco4)c(-c4ccco4)nc3oc2c1	nt	?	i	?	18µM
CCOc1ccccc1-n1c(CN2CCN(C(=O)c3ccco3)CC2)nc2ccccc2c1=O	i[11.4 µM]	i	i	i	14.1µM
CCc1ccc(NC(=O)CC2C(=O)N(c3cccc(OC)c3)C(=O)N2Cc2ccc(F)cc2)cc1 (stereo unspecified)	nt	i	i	i	i
COc1cc(OC)cc(C2=Nn3c(nnc3-c3ccccc3OC)SC2)c1	nt	i	nt	nt	nt
Cc1c(C)c2c(cc(C)c3c(-c4ccccc4)coc32)oc1=O	nt	i	i	i	i
O=C(CN(Cc1ccco1)C(=O)CCC(=O)Nc1ccccn1)NCc1ccccc1	nt	i	i	i	i
CCC(C)(C)C1CCC(=NNC(=S)Nc2cccnc2)CC1 (stereo unspecified)	i	44.7µM	i	?	7.94µM
COc1ccc(CNC(=O)C2CCNCC2)cc1	i	i	i	i	i
O=C(Cc1ccccc1)N/N=C/c1cc(Br)cc(Br)c1O	nt	i	i	i	i[2.33 µM]
COc1ccc(-c2ccc(NS(=O)(=O)c3ccc(F)c(C(F)(F)F)c3)cc2)nn1	nt	i	i	i	i
COc1ccc(C2Nc3ccc(NC(C)=O)cc3C(=O)N2Cc2cccc(Cl)c2)cc1COc1ccc(NC(C)=O)cc1 (stereo unspecified)	nt	?	i	nt	nt
Cc1cccc(N2CCN(S(=O)(=O)c3ccc4c(c3)C(C)(C)C(=O)N4C)CC2)c1C	?	?	i	50.1µM	nt
O=C(CSc1nnc(-c2c[nH]c3ccccc23)o1)NCC1CCCO1 (stereo unspecified)	i	i	i	i	i[2.33 µM]
C#CCOCCOCCOCCNc1nc(N2CCN(C(=O)[C@H](Cc3cc4ccccc4[nH]3)n3cc([C@@H](N)C(C)CC)nn3)CC2)nc(N2CCN(C(=O)[C@H](CCCCN)n3cc([C@@H](N)CC(C)C)nn3)CC2)n1 (stereo partly specified)	i	44.7µM	i	35.5µM	i[12.7 µM]
